# Values joined by “and” are separate entries in the source; they are usually repeats but may differ in a detail not shown here. Equal entries are not always repeated.
# Biological target: C-X-C chemokine receptor type 6 (Homo sapiens) (UniProt O00574)
# Assay: APJ beta-arrestin recruitment blockade alongside CXCR6 – cell-based, DiscoveRx, panel, CHO-K1, counter-screen for CXCR6 antagonist project, SAR follow-up (AID 651598)
# Conditions: CHO-K1 PathHunter beta-arrestin luminescence, antagonist mode; run 3, at 80 µM (top of the series)
# Chain of C-X-C chemokine receptor type 6 (Homo sapiens) (O00574 whole entry, looked up): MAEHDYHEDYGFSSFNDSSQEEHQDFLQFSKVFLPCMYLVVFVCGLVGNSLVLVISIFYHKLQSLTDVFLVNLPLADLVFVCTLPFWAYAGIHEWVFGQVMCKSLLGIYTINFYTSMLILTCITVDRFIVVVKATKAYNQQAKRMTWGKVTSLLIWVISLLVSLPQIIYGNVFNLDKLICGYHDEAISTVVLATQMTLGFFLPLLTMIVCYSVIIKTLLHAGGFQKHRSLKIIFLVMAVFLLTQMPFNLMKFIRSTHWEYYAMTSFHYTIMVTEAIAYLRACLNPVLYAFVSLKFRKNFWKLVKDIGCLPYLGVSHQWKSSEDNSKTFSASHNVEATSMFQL
row,Structure (SMILES),inhibition
1,COc1cc(C(=O)NC2CC3CCC(C2)N3CC(=O)Nc2ccccc2)cc(OC)c1OC (stereo not drawn),56.5% and 4.53%
2,COc1cc(C(=O)NC2CC3CCCC(C2)N3CC(=O)Nc2ccccc2)cc(OC)c1OC (stereo not drawn),91% and 42.4% and 18.6%
3,COc1cc(C(=O)NC2CCN(CC(=O)Nc3ccccc3)CC2)cc(OC)c1OC,6.56%

# From PubChem BioAssay AID651598 (Sanford-Burnham Center for Chemical Genomics, 2012)
